This note sets out measurements from PubChem BioAssay AID1053126 (Broad Institute, 2014).

Results with a measured potency or affinity are listed apart. Active and inactive are the calls of the source.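 How the source made its calls: active means cell killing with a fitted half-effect concentration at or below twice the top valid dose; inconclusive means flat curve with 30 to 70 percent drop, or poor fit; inactive means the rest.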

The assay in a line: HEK293T cell cytotoxicity, dose response, cytotoxicity control, ATP luminescence, cherry-pick, set 6 (AID 1053126). Particulars: HEK293T viability, CellTiter-Glo ATP luminescence, 72 h; series mostly up to 26 µM. (In general: Cellular ATP, detected with luciferase, serves as a proxy for viable cell number.)
Regarding `O=c1[nH]c(Nc2ccccc2Cl)cc2ccccc12`, the result was inactive.

Regarding `Cc1cc(-n2c(=O)c(C#N)cc3c(=O)n4cccc(C)c4nc32)no1`, the compound was classed as inactive.

On to `COc1ccc(C2CC(c3ccccc3)=NN2c2ccc(C(N)=O)cc2)cc1` (stereo not drawn), for which the compound was called inactive.

As to `CCNC(=O)c1cc2c(=O)n3cccc(C)c3nc2n(Cc2ccc(C)cc2)c1=N`, the compound was called inactive.

Consider `CCn1c2ccccc2c(=O)c2ccccc21`, for which the call was inactive.

As to `CC(=O)N=c1c(C#N)cc2c(=O)n3ccccc3nc2n1CCCOC(C)C`, the call was inactive.

Regarding `CCCN1CCN(C(=O)c2ccc(CS(=O)c3ccc(Br)cc3)o2)CC1` (stereo not drawn), the result was inactive.

With `O=[N+]([O-])c1cccc(-c2n[nH]c(=S)n2-c2ccc(Br)cc2)c1`, the result was inactive.

On to `Cc1c(C=O)c2ccccn2c1C(=O)c1cccs1`, for which the outcome was inactive.

For `CC(C)C(=O)Nc1sc2c(c1C(N)=O)CCN(Cc1ccccc1)C2`, the call was inactive.

`CCOCCCNc1c(CC)c(C)c(C#N)c2nc3ccccc3n12`: the compound was called inactive.

As to `CCN1C=C(C(=O)OC)C(c2cccc(OC)c2OC)C(C(=O)OC)=C1`, the compound was called inactive.

`O=C(O)c1cccc(NC(=O)c2cn(-c3ccccc3)nc2-c2cccc(Br)c2)c1`: the result was inactive.

On to `CCCCN1C=C(C(=O)OC)C(c2ccccc2Cl)C(C(=O)OC)=C1`, for which the outcome was inactive.

For the compound `CC1CCCCC1NC(=O)CN1C(=O)c2cccc(N)c2C1=O` (stereo not drawn), the compound was classed as inactive.

Regarding `CC(=O)c1cc2c(ccc3ccccc32)oc1=O`, the result was inactive.

Turning to `COc1cc(C(c2c(C(=O)O)[nH]c3ccccc23)c2c(C(=O)O)[nH]c3ccccc23)ccc1OCc1ccccc1`, the call was inactive.

As for `S=c1[nH]c2ccc(Cc3ccc4[nH]c(=S)[nH]c4c3)cc2[nH]1`, the call was inactive.

Regarding `CSc1ccc(Cl)c(C(=O)N2CCOc3ccccc32)c1`, the result was inactive.

In the case of `CSC1=NSC2=NC(=O)/C(=C/c3coc4ccc(O)cc4c3=O)C(=N)N12`, the result was inactive.

Take `Cc1cccn2c(=O)c3cc(C(N)=S)c(=N)n(CCCN4CCOCC4)c3nc12`: the outcome was inactive.

For `N#Cc1c(NCCCO)nc(NCc2ccccc2)c2c1CCN(Cc1ccccc1)C2`, the compound was classed as inactive.

With `O=C(NS(=O)(=O)c1ccc(Cl)s1)c1ccccc1`, the compound was called inactive.

With `CCOc1ccc(S(=O)(=O)Nc2ccc(C(=O)N(CC)CC(=O)NCc3cccs3)cc2)cc1`, the call was inactive.

Take `CN1CCc2c(sc(NC(=O)C3CCCCC3)c2C(N)=O)C1`: the call was inactive.

Consider `CN(C)/C=C/C(=O)c1c(F)cccc1F`, for which the call was inactive.

As to `CC(=O)c1cc2ccc(O)cc2oc1=O`, the call was inactive.

`COc1ccccc1NS(=O)(=O)c1cc(NC(=O)CCNC(C)=O)ccc1C`: the outcome was inactive.

Consider `Cn1cccc1/C=N/NC(=O)c1sc2cc(Cl)ccc2c1Cl`, for which the call was inactive.

Turning to `CC(=O)OC[C@@H]1CN(Cc2ccccc2)C[C@H](n2cnc3c(N(C)C(C)C)ncnc32)O1`, the compound was classed as inactive.

Regarding `O=C(Nc1ccc2c(c1)OCCO2)c1ccc(NC(=O)C2CCCO2)cc1` (stereo not drawn), the result was inactive.

As for `Cc1cc(OC(=O)c2ccccc2Cl)ccc1N1C(=O)CCC1=O`, the compound was classed as inactive.

For the compound `O=C(CCc1c[nH]c2ccccc12)OCC(=O)c1ccccc1`, the compound was called inactive.

As to `Cc1ccc(-c2nc3ccsc3c(=O)[nH]2)cc1`, the result was inactive.

For `C#CCOc1ccc(C2C(C#N)=C(N)Oc3cc(O)ccc32)cc1` (stereo not drawn), the call was inactive.

As to `CCOc1ccc2nc(NCCNC(=O)CC)c(C#N)cc2c1`, the result was inactive.

Turning to `O=c1oc2c(CN3CCCCC3)c(O)ccc2cc1-c1nc2ccccc2[nH]1`, the compound was called inactive.

Consider `Cc1c(Nc2c3ccccc3nc3ccccc23)c(=O)n(-c2ccccc2)n1C`, for which the outcome was inactive.
